# Bioassay records (PubChem BioAssay)
# Only a selection was taken, and hits are over-represented in it overall.
# CHX counter – counter-screen hit for Shiga toxin inhibitors, cycloheximide; cell reporter, cycloheximide protein synthesis inhibition counterscreen; max response, %; 12% of 300,000 active; in the data active means max response mostly above about 13%, no sharp cut-off; inactive means mostly below about 14%; further: read at 38.3 µM for the half of the compounds with a filed dose; 0% is about no effect
# TbPYK inhibitor – inhibitors of Trypanosoma brucei pyruvate kinase. Potency, µM (doses to about 76.8 µM), without a hit: at the highest dose activity, negative = inhibition, hits mostly inhibitors. AID 624173. 0.12% of 410,000 active. Q57TT1. TbPYK enzyme, Kinase-Glo Plus ATP luminescence, 45 min; further: potency means the concentration at half of the fitted maximal effect; on the % scale 0 is the no-effect control and ±100 the full control effect; nearly all actives have a fitted effect of over 50% in size
#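 Screened from lowest to highest concentration, compounds were pinned into TbPYK/substrate mixtures, and ADP (130 uM final) was added. Plates sat at room temperature for 45 min prior to Kinase-Glo Plus detection by luminescence.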
# Shiga toxin inh – blocks Shiga toxin action in Vero cells; Vero cells, Shiga toxin protein synthesis inhibition reporter; inhibition, % at 38.7 µM; 9.2% of 290,000 active; AID 2315; in the data active means inhibition mostly above about 28%, no sharp cut-off; inactive means mostly below about 43%; further: 0% is about no effect
# LmPK inh – blocks Leishmania mexicana pyruvate kinase activity; purified LmPK, Kinase-Glo ATP luminescence, 1 h; Potency, µM (highest dose often 57.5 µM), inactives show top-dose activity change, negative = inhibition, usual class: inhibitors; 0.37% of 290,000 active; AID 1721; further: potency means the concentration at half of the fitted maximal effect; on the % scale 0 is the no-effect control and ±100 the full control effect
#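 ATP generated from ADP (0.1 mM) and PEP (0.5 mM) by 0.1 nM LmPK over 1 h at room temperature (pH 7.2 imidazole buffer) was detected by coupled luciferase luminescence. Values were normalized to uninhibited and no-enzyme wells.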
# RE007 growth inh – less growth of the S. pombe RE007 Vpr strain | S. pombe RE007 Vpr strain, BacTiter-Glo ATP luminescence, 24 h | 0.21% of 360,000 active | Potency, µM (highest dose often 92.2 µM), for the others: at the top dose activity change, negative = less growth, actives largely listed as inhibitors | AID 651644; active means well fitted falling curve with a large enough effect; inconclusive means small, poorly fitted or top-dose-only effect; inactive means no such curve, though single readings can be large or run the other way; further: potency means the concentration at half of the fitted maximal effect; on the % scale 0 is the no-effect control and ±100 the full control effect; nearly all actives have a fitted effect of over 50% in size
#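 Fission yeast RE007 carrying one integrated HIV-1 vpr copy, seeded at OD 0.01 in PMG+AL medium with 23 nL pinned compound. Grown 24 h at 30 degrees; viability read by BacTiter-Glo luminescence after 5 min.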
# FBPA Giardia inh – Giardia lamblia aldolase inhibition; A8B2U2; purified Giardia FBPA; Potency, µM (doses to about 59.6 µM), without a hit: at the highest dose activity, negative = inhibition, usual class: inhibitors; 0.71% of 290,000 active; AID 2451; further: potency means the concentration at half of the fitted maximal effect; on the % scale 0 is the no-effect control and ±100 the full control effect; nearly all actives have a fitted effect of over 55% in size
# Target sequence (A8B2U2 whole entry, looked up): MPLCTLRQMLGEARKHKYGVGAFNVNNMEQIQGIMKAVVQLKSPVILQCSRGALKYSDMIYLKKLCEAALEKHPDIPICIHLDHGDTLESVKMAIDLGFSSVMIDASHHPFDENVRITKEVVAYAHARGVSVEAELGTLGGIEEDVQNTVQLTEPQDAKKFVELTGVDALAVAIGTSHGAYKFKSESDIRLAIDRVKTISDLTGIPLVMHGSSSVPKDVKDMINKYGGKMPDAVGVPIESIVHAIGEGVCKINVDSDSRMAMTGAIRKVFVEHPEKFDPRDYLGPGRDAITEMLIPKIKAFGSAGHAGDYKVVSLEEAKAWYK
#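 Giardia FBPA (40 nM reagent) was preincubated 10 min at RT with compound (up to 57.5 uM final), then substrate plus GAPDH/TPI/NAD/arsenate coupling system with diaphorase/resazurin was added; resorufin fluorescence (525/598 nm) was read after 20 min.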
# Active calls of the source: *; u = inconclusive; x = no result given. Unless noted, the call rests on the fitted dose curve; in most records, active means well fitted curve in the direction sought with a large enough effect; inconclusive means small, poorly fitted or top-dose-only effect, or another doubt; inactive means no such curve, though single readings can be large; an effect the other way counts as inactive or inconclusive.
SMILES,CHX counter,TbPYK inhibitor,Shiga toxin inh,LmPK inh,RE007 growth inh,FBPA Giardia inh
O=C(c1ccc2nc(Cc3ccccc3F)oc2c1)N1CCCC1,41.3*,-0.6%,87.3*,-10.2%,-16.8%,x
Cc1cc(C)cc(NC(=O)CC2NCCNC2=O)c1 (stereo not drawn),0.9,-5.2%,17.6,-9.6%,-10.9%,-0.7%
C/C(=N\NC(=O)c1ccco1)c1cc2ccccc2o1,57.7*,-9.9%,95.4*,2.6%,-21.5%,1.6%
COc1ccc(C2=C/C(=C\c3ccccc3OC(C)=O)C(=O)O2)cc1,22.1*,0.2%,103.4*,3.5%,2.5%,9.3%
COc1cc(C(=O)O)cc(OC)c1OC,x,4.0%,x,x,3.5%,x
O=C(/C=C/c1c[nH]c2ccccc12)c1cccc2ccccc12,28.3*,3.5%,37.4*,2.9%,4.9%,-28.1%
Cc1cc(N2CCCC2)nc2ccccc12,0.8,1.1%,-3.3,2.2%,4.1%,7.4%
Cn1c(SCc2nc3ccccc3s2)nnc1-c1cccs1,60.3*,-12.8%,65.7*,-0.4%,4.3%,-14.9%
O=C(Nc1nnc(C2CC2)s1)C1COc2ccccc2O1 (stereo not drawn),34.2*,-2.1%,74.7,0.3%,-20.7%,4.0%
CCC(CC)=NNc1cccc([N+](=O)[O-])c1,-2.9,-13.4%,10.5,5.4%,192.3%,-0.8%
COc1cccc(C(=O)Nc2ccc3nc(SCC(=O)N4CCOCC4)sc3c2)c1,x,0.9%,x,x,x,x
O=C(NCc1cccnc1)c1noc2c1CCCCC2,3.5,-11.3%,55.2,-2.6%,15.1%,1.0%
O=C(CCc1ccccc1)NNC(=O)c1ccccc1Cl,-4.1,3.2%,x,-4.0%,-4.5%,-5.1%
CCOC(=O)c1cccc(NC(=O)CCc2c(C)nn(-c3ccc(N4CCOCC4)nn3)c2C)c1,x,-2.1%,x,x,x,x
Cc1c(C)n(CCc2ccccc2)c2ncnc(NCCCO)c12,48.0*,0.9%,101.7*,6.9%,7.2%,5.9%
Cc1ccc(SCC(=O)Nc2ccc3oc(-c4cccc(Cl)c4)nc3c2)cc1,x,1.6%,x,x,x,x
COC(=O)c1cc(-c2ccc(C)o2)nc2ccccc12,-1.5,22.4µM*,12.4,-13.0%,11.2µM*,-14.7%
CN1C2CCC1C(COC(=O)c1ccccc1)C(O)C2 (stereo not drawn),-2.8,2.2%,5.2,-8.3%,9.0%,6.4%
O=C(NC(=S)Nc1ccc(Cc2ccncc2)cc1)c1ccccc1F,24.4*,-8.2%,41.1,2.5%,-14.4%,-21.5%
COc1ccc2nc(NC(=O)c3ccc(NS(=O)(=O)c4cccs4)cc3)sc2c1,34.7*,-10.7%,23.3,0.5%,6.3%,-0.3%
Cc1ccsc1C(=O)NCCc1ccc(S(N)(=O)=O)cc1,-1.4,2.0%,23.6,0.4%,9.0%,6.4%
CC(C)Sc1snnc1-c1ccccc1,9.0,2.2%,13.1,-8.7%,0.3%,6.7%
Cc1cc(NC(=O)COc2coc(CN3CCN(c4ccccc4F)CC3)cc2=O)no1,x,2.6%,x,x,-7.1%,x
Cc1ccc(C)c(N2C(=O)C3C4C=CC(CC4)C3C2=O)c1 (stereo not drawn),-2.3,3.9%,x,0.8%,-19.8%,0.7%
CCN(CC)C(=O)c1sc2c(c1C)c(=O)n(-c1ccc(Cl)c(Cl)c1)c(=O)n2Cc1cc(=O)n2ccccc2n1,x,0.7%,x,x,x,x
SMILES,CHX counter,TbPYK inhibitor,Shiga toxin inh,LmPK inh,RE007 growth inh,FBPA Giardia inh
COc1ccccc1OCCCC(=O)Nc1ccc(N2CCOCC2)cc1,13.3*,-0.1%,10.0,1.5%,0.8%,-8.6%
O=C(Cc1cccc(NC(=O)C2CCN(C(=O)CCc3ccccc3)CC2)c1)Nc1cccc(C(=O)N2CCCCC2)c1,x,7.2%,x,x,-3.4%,x
CCC(C)/C(C)=N/NC(=O)c1ccc(COc2ccc(Cl)c(C)c2)cc1 (stereo not drawn),38.5*,2.3%,33.0,2.3%,u,2.9%
O=C(CSc1ccccc1F)Nc1ccc2c(c1)OCO2,x,1.1%,x,x,-5.4%,x
O=C(CCc1ccccc1)Nc1cccnc1Cl,17.6*,-1.8%,40.3,-14.4%,8.8%,0.4%
CCOC(=O)c1sc2nc(C)nc(N3CCN(S(=O)(=O)c4ccccc4)CC3)c2c1C,x,-19.7%,x,x,-7.4%,x
O=C(Cn1cnc([N+](=O)[O-])c1)Nc1ccc(Cl)cc1Cl,x,4.2%,x,x,18.0%,x
CC(C)CNC(=O)Nc1cc(C(=O)NCc2ccc(C(C)C)cc2)ccc1N1CCCC1,x,3.9%,x,x,x,x
COc1cccc(COc2ncnc3sccc23)c1,13.6,-2.8%,-9.9,-4.8%,25.5%,3.9%
Nc1nc2ccc(Cl)cc2[nH]1,x,1.8%,x,x,4.5%,x
CC(=O)O[C@H]1C[C@H](O[C@H]2[C@@H](O)CC(O[C@H]3[C@@H](O)C[C@H](O[C@H]4CC[C@@]5(C)[C@H](CC[C@@H]6[C@@H]5CC[C@]5(C)[C@@H](C7=CC(=O)OC7)CC[C@]65O)C4)O[C@@H]3C)O[C@@H]2C)O[C@H](C)[C@H]1O[C@@H]1O[C@H](CO)[C@@H](O)[C@H](O)[C@H]1O (stereo partly drawn),x,1.7%,x,x,x,x
COc1ccc(C(=O)C2CCCN(C(=O)c3ccnn3C)C2)cc1OC (stereo not drawn),12.6,-5.2%,-8.0,12.0%,-5.7%,-3.6%
COc1ccc(Nc2cc(C)c3ccccc3n2)cc1,41.5*,2.4%,103.3*,1.5%,-22.8%,-25.0%
O=C(CSc1ccccn1)N1CCN(c2ccccc2)CC1,34.8*,-19.7%,35.1*,0.4%,-23.7%,-9.9%
CC1CCc2c(sc3ncn(CCO)c(=O)c23)C1 (stereo not drawn),37.9*,-0.4%,63.7*,-5.2%,-25.0%,5.6%
O=C(CN(Cc1ccco1)S(=O)(=O)c1cccs1)Nc1ccccc1C(F)(F)F,24.3*,-12.1%,42.1*,-2.7%,4.1%,-1.7%
Cn1cc(S(=O)(=O)Nc2ccc3c(c2)OCCO3)cn1,44.3*,-4.2%,103.1*,-4.1%,6.9%,-0.2%
NC(=O)C1CC(=O)N(c2ccc(OCc3ccc(Cl)c(Cl)c3)cc2)C1 (stereo not drawn),x,-13.3%,x,x,-21.4%,x
CCc1ccc(-c2cc(C)no2)cc1S(=O)(=O)NCc1ccco1,29.6*,1.7%,42.4*,8.3%,4.5%,7.8%
O=C(CSc1nnnn1C1CCCC1)NCCc1ccccc1,23.4*,4.4%,49.4*,-0.6%,-2.1%,1.2%
COc1ccc(-n2c(=O)cnc3cnc(N(C)C)nc32)cc1,x,x,x,x,x,1.1%
CC1CCCCN1C(=O)COC(=O)/C=C/c1ccc2ccccc2n1 (stereo not drawn),47.8*,0.9%,47.7*,0.0%,-7.6%,-1.6%
CCOc1cc(-c2ccccc2)nc2c1CN(S(=O)(=O)c1ccc(C)cc1)C(c1cccc(Cl)c1)C2 (stereo not drawn),x,x,x,x,-6.2%,x
Cc1cc(CNC(=O)COc2ccccc2F)c2ccccc2n1,36.9*,-2.9%,86.7*,-6.3%,-19.6%,1.7%
